# D1 PAM: Potentiators of Human D1 Dopamine Receptor: qHTS. AID 504651, 2011. potentiation, % at 10 µM. HEK293 TREx D1 cells, calcium flux, dopamine EC20 potentiation. D(1A) dopamine receptor (Homo sapiens), P21728. 360,000 tested, 0.036% active; in the data active = potentiation above about 30%; also: 0% is about no effect
# D1 antag: Antagonist of Human D 1 Dopamine Receptor: qHTS. D(1A) dopamine receptor (Homo sapiens), P21728. 360,000 tested, 3.2% active. HEK293 TREx D1 cells, calcium flux, dopamine EC80; hits give low values. activity change, negative = inhibition, % at 10 µM. AID 504652, 2011; in the data active = activity change below about -30%; also: % is scaled to controls: 0 for no effect and ±100 for the full control effect
#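 After overnight tetracycline induction at 30 C, force-coupled D1 HEK293 cells took up a no-wash calcium dye at room temperature. Compounds were added and monitored 180 s, and the response to EC80 dopamine was then recorded.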
# USP1 inh: Inhibitors of USP1/UAF1: Primary Screen; recombinant USP1/UAF1, Ub-Rhodamine cleavage fluorescence; Potency, µM (series often up to 57.1 µM), for inactives: at the top dose activity change, negative = inhibition, hits mostly inhibitors; 390,000 tested, 0.23% active; active = well fitted inhibition curve with a large enough effect; inconclusive = small, poorly fitted or top-dose-only effect; inactive = no such curve, though single readings can be large or run the other way; also: potency is read from the fitted curve at half-maximal effect; % is scaled to controls: 0 for no effect and ±100 for the full control effect; nearly all actives have a fitted effect of over 60% in size
#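 In this screen, compounds sit with the deubiquitinase complex (1nM) for 15 min at room temperature before Ub-Rho is added at 150nM final. Fluorescence rise is then followed for 6 reads every 60 seconds.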
# D1 agonist: Allosteric Agonists of the Human D1 Dopamine Receptor: qHTS. activation, % at 2 µM. HEK293 T-REx D1 cells, calcium flux, agonist mode. D(1A) dopamine receptor (Homo sapiens), P21728. 360,000 tested, 1% active; also: 0% is about no effect
#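 Agonism was scored from calcium flux recorded over 180 s (1 read/s) after pintool compound addition, following a 10-cycle baseline. Cells were inducible force-coupled HEK293 TREx D1, plated overnight at 30 C and loaded with no-wash calcium dye.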
# TRHR agonist: qHTS for Small Molecule Agonists and Allosteric Enhancers of Human TRH Receptor: Primary Screen for Agonists. Thyrotropin-releasing hormone receptor (Homo sapiens), P34981. TRHR cells, calcium flux fluo-8, FDSS agonist mode. activation, % at 2 µM. 360,000 tested, 0.18% active; also: 0% is about no effect
# Target sequence (P34981 whole entry, looked up): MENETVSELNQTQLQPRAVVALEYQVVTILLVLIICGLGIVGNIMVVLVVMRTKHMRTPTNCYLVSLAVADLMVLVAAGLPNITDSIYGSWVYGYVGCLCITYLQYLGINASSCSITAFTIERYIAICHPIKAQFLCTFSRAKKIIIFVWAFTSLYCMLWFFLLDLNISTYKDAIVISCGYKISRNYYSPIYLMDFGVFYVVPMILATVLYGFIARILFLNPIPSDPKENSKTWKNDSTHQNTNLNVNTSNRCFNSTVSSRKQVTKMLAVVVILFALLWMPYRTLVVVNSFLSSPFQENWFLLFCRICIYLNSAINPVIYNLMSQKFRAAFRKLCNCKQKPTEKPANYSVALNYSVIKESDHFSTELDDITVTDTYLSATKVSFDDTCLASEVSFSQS
#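 Steps: seed TRHR cells overnight; add fluo-8 no-wash Ca dye, RT 30 min–1.5 h; record 10 s baseline; pin-transfer compounds; monitor fluorescence 1 cycle/s for the agonist window. Calcium increases flag candidate agonists.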
# TRHR enhancer: qHTS for Small Molecule Agonists and Allosteric Enhancers of Human TRH Receptor: Primary Screen for Enhancers; TRHR cells, fluo-8 calcium fluorescence, EC20 TRH enhancement; enhancement, % at 2 µM; 360,000 tested, 0.66% active; in the data active = enhancement above about 30%; also: 0% is about no effect
#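 Enhancer read-out: after compound pinning and an initial kinetic agonist-mode read, an EC20 of TRH (10 nM final) was injected and fluo-8 calcium signal (Ex 480/Em 530) followed at 1 s/cycle for 100 cycles in TRHR-expressing cells.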
# Numbers without * were called inactive; u = inconclusive; x = no result given. Hits are enriched below; roughly 4.4% of the tested compounds scored in any of these assays. Rule as the data show it, unless noted: active = activation above about 30%; inactive = the rest.
SMILES,D1 PAM,D1 antag,USP1 inh,D1 agonist,TRHR agonist,TRHR enhancer
CC(=O)NNC(=S)NC(=O)C(c1ccccc1)c1ccccc1,-2,-2,-21%,1,0,9
COc1ccc(CNC(=O)C2CCC(CNS(=O)(=O)c3cccc4nsnc34)CC2)cc1 (configuration not stated),-4,-46*,-26%,3,0,0
Cc1nc(-c2cccc(F)c2)sc1CCNC(=O)c1ccc(F)c(F)c1,-1,-16,-21%,5,-1,30*
Cc1ccc(N(C(=O)c2cccc(C)c2)S(=O)(=O)c2ccc(Cl)cc2)cc1,2,-16,-11%,2,0,11
O=C(Nc1ccc(O)c(-c2nc3ccccc3o2)c1)c1cccs1,-4,-4,-29%,0,1,0
CC(Oc1ccccc1Cl)C(=O)Nc1ccc(S(=O)(=O)N2CCOCC2)cc1 (configuration not stated),x,x,-19%,x,x,x
CN1CCN(c2ncnc3c2cnn3-c2ccc(Cl)cc2)CC1,-8,-54*,-26%,15,1,-7
CC(C)c1nnc(NC(=O)c2nc(S(=O)(=O)Cc3ccccc3F)ncc2Cl)s1,-1,0,-22%,2,0,2
COc1ccc(CNC(=O)C2=CC(c3ccc(OC)cc3)=NS(=O)(=O)N2C)cc1,-6,-28,-9%,0,0,2
c1ccc(CNc2nc(NCc3ccccc3)c3ccccc3n2)cc1,3,-35*,-19%,38*,1,-9
O=S(=O)(NCCc1ccccc1)c1ccc(N2CCCCS2(=O)=O)cc1,1,-7,-8%,8,0,-7
CC(C)(C)C(=O)/C=c1\[nH]c(=O)/c(=C\c2ccc(C#N)cc2)s1,-11,-47*,-1%,4,1,4
O=C(Nc1ccccc1)N(Cc1c[nH]c2ccccc12)C1CCCCCC1,2,6,-19%,3,1,0
S=C1Nc2ccccc2Sc2ccc(Cl)cc21,2,9,-20%,4,0,2
Oc1c(C(c2ccccc2)N2CCN(Cc3ccccc3)CC2)sc2nc(-c3ccco3)nn12 (configuration not stated),-2,x,-20%,-2,-1,12
O=C(Nc1ccc2c(c1)CCCN2C(=O)c1cccs1)c1c(F)cccc1Cl,-9,-44*,-19%,1,0,6
CCOC(=O)CCCCNCc1ccccc1,-6,14,-5%,1,0,30*
CCN1CCN(CCCOc2ccc(-c3ccccc3)cc2)CC1,-9,-34*,0%,50*,4,-3
COc1ccc(N2CCN(c3csc4ccc(Cl)cc4c3=O)CC2)cc1,0,10,-6%,43*,1,4
CCCCNC(=O)C1CCCN(Cc2nc(-c3ccc(Cl)cc3)oc2C)C1 (configuration not stated),-4,-30*,-29%,7,0,-5
N#CC1CC(c2ccc([N+](=O)[O-])cc2)=NN1c1ccc([N+](=O)[O-])cc1 (configuration not stated),-4,19,u,34*,17,-4
Cc1cccc(NC(=O)c2cccc(OC(=S)N3CCOCC3)c2)c1C,-4,-32*,-5%,2,-1,-5
CCOCC(=O)Nc1ccc(-c2cn3c(C)csc3n2)cc1,2,-1,-22%,0,-1,-3
CCOC(=O)Cc1csc(NC(=O)Nc2ccc(OC(F)(F)F)cc2)n1,-8,-36*,-15%,20,0,-4
O=C(Nc1c(C(=O)N2CCN(c3ccccc3F)CC2)oc2ccccc12)c1ccc(Br)o1,0,10,-2%,1,0,1
SMILES,D1 PAM,D1 antag,USP1 inh,D1 agonist,TRHR agonist,TRHR enhancer
Cc1ccc(Cn2c(C)c(CNCc3ccc(OC(C)C)cc3)c(C(=O)O)c2C)cc1,0,18,8%,2,-2,1
CCOc1ccc(CNS(=O)(=O)c2c(C(=O)N3CCC(C)CC3)c(C)n(C)c2C)cc1OC,-1,-10,-19%,2,0,-3
CC(C)c1cc(C(=O)N2CCCC(CCC(=O)N3CCN(c4ccccn4)CC3)C2)no1 (configuration not stated),6,-14,-2%,6,0,9
COc1ccc(C(=O)N2CCN(C(=O)C3COc4ccccc4O3)CC2)cc1OC (configuration not stated),0,7,-11%,2,1,-6
Cc1noc2ncnc(NCc3cccc(Cl)c3)c12,-6,-35*,-17%,30,1,7
O=C(NCCCn1ccnc1)C(=O)NCC1OCCCN1S(=O)(=O)c1ccc(Cl)cc1 (configuration not stated),-5,-51*,-18%,0,0,-1
CNc1nc(-c2ccccc2)[n+](-c2ccc(C)cc2)s1,3,-2,-15%,12,0,5
COc1cccc(CNC(=O)CCc2cn(Cc3ccccc3Cl)c3ccccc23)c1,1,-9,-11%,33*,-1,4
CN(C)/C=N/c1sc2c(c1C#N)CC(C)(C)NC2(C)C,-27,-45*,16%,2,0,0
CN1C(=O)c2ccccc2Sc2ccc(NC(=O)N3CCN(c4cccc(Cl)c4)CC3)cc21,-2,-28,-24%,2,1,4
Cc1cc(C)nc(Nc2ncc(O)n2-c2ccc(Br)cc2)n1,-7,-48*,-15%,10,0,7
COc1cc2c(c(OC)c1OC)-c1c(cc3c(c1OC)OCO3)C[C@H](C)[C@@](C)(O)C2,-5,-11,-14%,0,-1,12
